Targets with a hit are over-represented here; the source holds about 7,900 in all. About 0.6% of all pairs of compound and target were hits.
Experiments:
Assay in all cases: log2 fold change, soluble protein after heating vs DMSO (PISA); higher = thermal stabilisation; K562 cells, 10 uM, 30 min; active = over 0.2 and 3.5 SD of the protein, either way, in both replicates (recomputed)
[1] = compound: CS(=O)(=O)c1ccc(-c2cnc(N)c(C(=O)Nc3ccccc3)n2)cc1
Summary of the method: (§1)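 Quantification of soluble protein used TMTpro 16plex LC-MS/MS, with channel sums equalised. Samples were the supernatant after 21,000xg for 90 min of pooled aliquots from K562 cells (2×10^6 cells/mL) treated with 10 μM compound for 30 min, heated for 3 min over 48°C-58°C, and extracted in PBS with 0.5% NP-40 at 4°C. Values, from duplicates, describe thermal stability against control samples on a log2 fold-change scale.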

crizotinib = compound: C[C@@H](Oc1cc(-c2cnn(C3CCNCC3)c2)cnc1N)c1c(Cl)ccc(F)c1Cl [crizotinib]
Summary of the method: as §1

[2] = compound: C[C@@H]1COCCN1C2=NC(=NC(=C2)C3(CC3)S(=O)(=O)C)C4=C5C=CNC5=CC=C4
Summary of the method: as §1

[3] = compound: C[C@H](C1=CC=C(C=C1)C(=O)NC2=C3C=CNC3=NC=C2)N
Summary of the method: as §1

duvelisib = compound: C[C@H](Nc1ncnc2nc[nH]c12)c1cc2cccc(Cl)c2c(=O)n1-c1ccccc1 [duvelisib]
Summary of the method: as §1

gandotinib = compound: Cc1cc(Nc2cc(CN3CCOCC3)c3nc(C)c(Cc4ccc(Cl)cc4F)n3n2)n[nH]1 [gandotinib]
Summary of the method: as §1

tozasertib = compound: Cc1cc(Nc2cc(N3CCN(C)CC3)nc(Sc3ccc(NC(=O)C4CC4)cc3)n2)n[nH]1 [tozasertib]
Summary of the method: as §1

[4] = compound: Cc1cc(SCc2sc(-c3ccc(C(F)(F)F)cc3)nc2C)ccc1OCC(=O)O
Summary of the method: as §1

doramapimod = compound: Cc1ccc(-n2nc(C(C)(C)C)cc2NC(=O)Nc2ccc(OCCN3CCOCC3)c3ccccc23)cc1 [doramapimod]
Summary of the method: as §1

ispinesib = compound: Cc1ccc(C(=O)N(CCCN)[C@@H](c2nc3cc(Cl)ccc3c(=O)n2Cc2ccccc2)C(C)C)cc1 [ispinesib]
Summary of the method: as §1

Measured: log2 fold change

CETN2 (UniProt P41208)
UniProt P41208, sequence (P41208 whole entry, looked up): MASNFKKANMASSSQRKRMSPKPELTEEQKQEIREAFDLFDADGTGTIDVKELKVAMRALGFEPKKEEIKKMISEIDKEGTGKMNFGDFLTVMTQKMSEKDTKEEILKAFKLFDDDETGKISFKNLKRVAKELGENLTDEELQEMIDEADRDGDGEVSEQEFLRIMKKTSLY
inactive: [1] 0.011 | crizotinib 0.103 | [2] 0.066 | [3] 0.003 | duvelisib -0.003 | gandotinib 0.041 | tozasertib -0.01 | [4] -0.135 | doramapimod 0.017 | ispinesib 0.084

CD81 (UniProt P60033)
UniProt P60033, sequence (P60033 whole entry, looked up): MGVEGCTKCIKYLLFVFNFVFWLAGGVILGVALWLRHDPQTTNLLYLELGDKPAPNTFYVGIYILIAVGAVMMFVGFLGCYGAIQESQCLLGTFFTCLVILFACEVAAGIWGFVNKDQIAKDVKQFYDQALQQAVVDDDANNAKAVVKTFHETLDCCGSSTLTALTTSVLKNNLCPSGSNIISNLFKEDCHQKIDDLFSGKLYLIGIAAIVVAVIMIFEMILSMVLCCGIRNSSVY
inactive: [1] -0.03 | crizotinib 0.162 | [2] 0.107 | [3] -0.232 | duvelisib -0.041 | gandotinib 0.019 | tozasertib -0.007 | [4] -0.084 | doramapimod -0.025 | ispinesib 0.207

C15orf41 (UniProt Q9Y2V0)
inactive: [1] 0.057 | crizotinib -0.01 | [2] 0.074 | [3] 0.023 | duvelisib 0.003 | gandotinib -0.027 | tozasertib 0.1 | [4] -0.004 | doramapimod 0.08 | ispinesib -0.2

CDC42BPB (UniProt Q9Y5S2)
UniProt Q9Y5S2, sequence (Q9Y5S2 whole entry, looked up): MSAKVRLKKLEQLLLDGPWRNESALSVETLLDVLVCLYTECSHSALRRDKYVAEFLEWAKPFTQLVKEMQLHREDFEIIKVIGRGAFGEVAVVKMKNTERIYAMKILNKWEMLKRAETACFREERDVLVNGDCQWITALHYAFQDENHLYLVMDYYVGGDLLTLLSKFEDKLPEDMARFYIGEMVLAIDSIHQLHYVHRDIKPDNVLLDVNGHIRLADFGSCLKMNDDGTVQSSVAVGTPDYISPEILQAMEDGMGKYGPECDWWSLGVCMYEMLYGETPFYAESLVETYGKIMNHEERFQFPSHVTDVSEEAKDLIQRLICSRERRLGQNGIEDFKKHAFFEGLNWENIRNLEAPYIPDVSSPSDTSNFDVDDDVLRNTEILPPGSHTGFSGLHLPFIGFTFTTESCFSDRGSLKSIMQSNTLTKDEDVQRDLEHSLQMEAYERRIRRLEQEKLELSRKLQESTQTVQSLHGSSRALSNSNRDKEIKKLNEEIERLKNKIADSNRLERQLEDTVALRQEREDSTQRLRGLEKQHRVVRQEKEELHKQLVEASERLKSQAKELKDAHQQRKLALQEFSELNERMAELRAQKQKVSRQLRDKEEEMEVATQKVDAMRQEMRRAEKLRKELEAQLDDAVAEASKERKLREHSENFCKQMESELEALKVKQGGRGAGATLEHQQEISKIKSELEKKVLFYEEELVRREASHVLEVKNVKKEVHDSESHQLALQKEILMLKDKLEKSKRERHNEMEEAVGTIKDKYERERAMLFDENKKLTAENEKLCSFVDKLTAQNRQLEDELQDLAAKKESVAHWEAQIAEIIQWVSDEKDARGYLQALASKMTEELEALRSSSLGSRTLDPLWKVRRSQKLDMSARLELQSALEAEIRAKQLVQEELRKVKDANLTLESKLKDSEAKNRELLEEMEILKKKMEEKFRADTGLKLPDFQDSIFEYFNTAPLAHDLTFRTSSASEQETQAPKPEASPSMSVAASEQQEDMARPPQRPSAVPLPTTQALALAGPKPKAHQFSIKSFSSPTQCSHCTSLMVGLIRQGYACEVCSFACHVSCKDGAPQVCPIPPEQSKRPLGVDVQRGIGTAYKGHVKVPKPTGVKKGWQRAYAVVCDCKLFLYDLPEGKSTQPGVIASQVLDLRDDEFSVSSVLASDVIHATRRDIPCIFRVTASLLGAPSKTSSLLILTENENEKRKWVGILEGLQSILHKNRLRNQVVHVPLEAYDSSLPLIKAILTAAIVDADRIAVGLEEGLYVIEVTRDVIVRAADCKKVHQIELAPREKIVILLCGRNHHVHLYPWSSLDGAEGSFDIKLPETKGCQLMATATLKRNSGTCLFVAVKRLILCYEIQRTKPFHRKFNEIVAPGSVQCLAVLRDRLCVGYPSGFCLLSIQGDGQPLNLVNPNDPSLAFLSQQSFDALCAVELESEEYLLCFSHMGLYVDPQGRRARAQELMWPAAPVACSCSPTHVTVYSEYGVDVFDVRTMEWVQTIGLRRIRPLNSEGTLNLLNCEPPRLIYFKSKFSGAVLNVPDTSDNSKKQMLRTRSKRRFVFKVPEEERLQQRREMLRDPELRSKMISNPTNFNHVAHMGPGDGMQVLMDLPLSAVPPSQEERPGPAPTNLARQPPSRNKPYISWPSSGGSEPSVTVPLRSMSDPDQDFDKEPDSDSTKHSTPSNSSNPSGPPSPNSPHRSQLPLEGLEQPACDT
inactive: [1] 0.068 | crizotinib 0.056 | [2] -0.031 | [3] -0.149 | duvelisib 0.012 | gandotinib 0.029 | tozasertib 0.112 | [4] 0.005 | doramapimod 0.01 | ispinesib -0.148

COX20 isoform 2 (UniProt Q5RI15)
UniProt Q5RI15, sequence (Q5RI15 whole entry, looked up): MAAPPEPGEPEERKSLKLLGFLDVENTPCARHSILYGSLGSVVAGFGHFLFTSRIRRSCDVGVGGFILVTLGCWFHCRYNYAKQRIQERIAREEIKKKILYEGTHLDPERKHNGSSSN
inactive: [1] -0.043 | crizotinib 0.063 | [2] -0.098 | [3] 0.01 | duvelisib -0.017 | gandotinib -0.385 | tozasertib 0.022 | [4] -0.001 | doramapimod -0.001 | ispinesib -0.017

COASY isoform 2 (UniProt Q13057)
UniProt Q13057, sequence (Q13057 whole entry, looked up): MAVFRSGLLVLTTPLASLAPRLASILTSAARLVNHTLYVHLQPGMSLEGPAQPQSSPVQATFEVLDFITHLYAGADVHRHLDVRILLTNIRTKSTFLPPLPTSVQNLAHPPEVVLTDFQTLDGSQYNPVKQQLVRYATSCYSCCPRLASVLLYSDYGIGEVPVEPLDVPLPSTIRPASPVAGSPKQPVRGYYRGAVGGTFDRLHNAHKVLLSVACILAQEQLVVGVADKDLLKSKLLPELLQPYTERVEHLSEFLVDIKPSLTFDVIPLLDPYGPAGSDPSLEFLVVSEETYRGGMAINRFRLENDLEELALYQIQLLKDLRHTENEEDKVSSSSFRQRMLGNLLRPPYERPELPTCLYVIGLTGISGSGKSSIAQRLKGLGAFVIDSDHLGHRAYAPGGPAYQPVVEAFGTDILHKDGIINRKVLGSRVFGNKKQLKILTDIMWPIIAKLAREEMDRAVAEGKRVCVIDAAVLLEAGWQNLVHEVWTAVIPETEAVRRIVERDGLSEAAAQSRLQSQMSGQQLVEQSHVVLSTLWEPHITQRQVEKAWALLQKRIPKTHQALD
inactive: [1] -0.052 | crizotinib -0.071 | [2] 0.133 | [3] -0.09 | duvelisib 0.058 | gandotinib -0.058 | tozasertib -0.031 | [4] 0.045 | doramapimod -0.063 | ispinesib -0.057

CLASP2 isoform 3 (UniProt O75122)
active: gandotinib -0.314
inactive: [1] -0.035 | crizotinib -0.201 | [2] 0.044 | [3] -0.029 | duvelisib 0.047 | tozasertib -0.06 | [4] 0.074 | doramapimod -0.007 | ispinesib -0.054

CD53 (UniProt P19397)
UniProt P19397, sequence (P19397 whole entry, looked up): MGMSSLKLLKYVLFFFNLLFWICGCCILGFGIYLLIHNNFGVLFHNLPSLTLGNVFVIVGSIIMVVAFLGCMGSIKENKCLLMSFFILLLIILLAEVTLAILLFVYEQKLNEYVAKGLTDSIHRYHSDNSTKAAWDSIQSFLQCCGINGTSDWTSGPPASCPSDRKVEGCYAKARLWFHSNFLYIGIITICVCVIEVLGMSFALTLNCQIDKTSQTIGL
inactive: [1] 0.101 | crizotinib 0.047 | [2] 0.005 | [3] -0.084 | duvelisib 0.234 | gandotinib -0.016 | tozasertib -0.165 | [4] -0.11 | doramapimod 0.103 | ispinesib 0.023

CDK5 (UniProt Q00535)
UniProt Q00535, sequence (Q00535 whole entry, looked up): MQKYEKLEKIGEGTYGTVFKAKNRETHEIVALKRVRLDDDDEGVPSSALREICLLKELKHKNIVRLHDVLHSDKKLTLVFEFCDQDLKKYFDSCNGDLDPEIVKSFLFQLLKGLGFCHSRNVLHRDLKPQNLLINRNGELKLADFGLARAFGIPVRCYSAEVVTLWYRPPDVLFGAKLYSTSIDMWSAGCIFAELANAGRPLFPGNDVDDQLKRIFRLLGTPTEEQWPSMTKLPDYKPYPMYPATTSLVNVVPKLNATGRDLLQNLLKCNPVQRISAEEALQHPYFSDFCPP
inactive: [1] 0.019 | crizotinib -0.076 | [2] 0.037 | [3] -0.022 | duvelisib 0.001 | gandotinib -0.003 | tozasertib -0.055 | [4] 0.008 | doramapimod 0.088 | ispinesib -0.033

CSNK2A1 (UniProt P68400)
UniProt P68400, sequence (P68400 whole entry, looked up): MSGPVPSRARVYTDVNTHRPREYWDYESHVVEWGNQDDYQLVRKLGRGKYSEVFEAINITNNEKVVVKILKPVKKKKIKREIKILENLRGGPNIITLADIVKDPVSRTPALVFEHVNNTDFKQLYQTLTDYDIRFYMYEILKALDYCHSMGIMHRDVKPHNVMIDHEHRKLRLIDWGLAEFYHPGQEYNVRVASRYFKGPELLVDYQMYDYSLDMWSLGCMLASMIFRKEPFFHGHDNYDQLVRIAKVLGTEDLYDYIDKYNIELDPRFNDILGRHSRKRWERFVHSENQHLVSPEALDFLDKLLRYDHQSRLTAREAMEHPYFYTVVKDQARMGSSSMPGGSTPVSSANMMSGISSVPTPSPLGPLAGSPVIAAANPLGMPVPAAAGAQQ
inactive: [1] 0.055 | crizotinib -0.04 | [2] 0.016 | [3] -0.17 | duvelisib 0.01 | gandotinib 0.043 | tozasertib -0.004 | [4] 0.005 | doramapimod -0.022 | ispinesib 0.029

CHERP (UniProt Q8IWX8)
inactive: [1] -0.087 | crizotinib -0.108 | [2] 0.109 | [3] 0.009 | duvelisib -0.025 | gandotinib -0.047 | tozasertib 0.08 | [4] 0.138 | doramapimod 0.01 | ispinesib -0.004

CS (UniProt O75390)
UniProt O75390, sequence (O75390 whole entry, looked up): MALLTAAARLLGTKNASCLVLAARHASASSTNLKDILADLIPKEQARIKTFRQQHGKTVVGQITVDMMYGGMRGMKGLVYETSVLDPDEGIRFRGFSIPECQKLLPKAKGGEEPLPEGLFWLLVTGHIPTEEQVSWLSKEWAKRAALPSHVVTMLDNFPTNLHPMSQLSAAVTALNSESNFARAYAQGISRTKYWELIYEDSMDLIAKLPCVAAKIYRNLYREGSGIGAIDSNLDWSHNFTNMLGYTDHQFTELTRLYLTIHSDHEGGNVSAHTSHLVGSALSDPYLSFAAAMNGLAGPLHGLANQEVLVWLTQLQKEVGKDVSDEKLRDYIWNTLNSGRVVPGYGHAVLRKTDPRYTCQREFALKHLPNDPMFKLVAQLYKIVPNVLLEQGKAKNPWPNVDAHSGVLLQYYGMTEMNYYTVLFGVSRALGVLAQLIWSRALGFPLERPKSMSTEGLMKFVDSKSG
inactive: [1] 0.044 | crizotinib -0.122 | [2] 0.072 | [3] -0.034 | duvelisib 0.059 | gandotinib -0.037 | tozasertib 0.027 | [4] 0.061 | doramapimod 0.017 | ispinesib -0.157

CCDC167 (UniProt Q9P0B6)
UniProt Q9P0B6, sequence (Q9P0B6 whole entry, looked up): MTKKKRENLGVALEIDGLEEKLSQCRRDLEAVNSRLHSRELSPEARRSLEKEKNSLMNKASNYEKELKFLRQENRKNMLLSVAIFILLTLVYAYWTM
active: ispinesib -0.344
inactive: [1] -0.08 | crizotinib 0.025 | [2] 0.071 | [3] 0.135 | duvelisib 0.263 | gandotinib 0.181 | tozasertib -0.121 | [4] -0.214 | doramapimod 0.034

CRLF3 (UniProt Q8IUI8)
UniProt Q8IUI8, sequence (Q8IUI8 whole entry, looked up): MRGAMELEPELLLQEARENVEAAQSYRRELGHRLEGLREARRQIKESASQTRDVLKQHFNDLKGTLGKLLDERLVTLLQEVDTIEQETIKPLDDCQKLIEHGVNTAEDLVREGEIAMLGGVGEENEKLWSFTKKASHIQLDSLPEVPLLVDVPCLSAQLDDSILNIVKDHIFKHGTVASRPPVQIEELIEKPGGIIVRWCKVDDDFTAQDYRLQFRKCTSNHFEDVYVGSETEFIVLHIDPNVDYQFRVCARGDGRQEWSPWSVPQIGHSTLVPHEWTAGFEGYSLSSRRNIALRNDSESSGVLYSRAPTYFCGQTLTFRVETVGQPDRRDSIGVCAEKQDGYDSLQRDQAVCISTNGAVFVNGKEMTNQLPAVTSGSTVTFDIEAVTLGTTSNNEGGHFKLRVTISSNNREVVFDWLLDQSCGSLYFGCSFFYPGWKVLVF
inactive: [1] 0.053 | crizotinib -0.015 | [2] 0.048 | [3] 0.017 | duvelisib 0.076 | gandotinib 0.016 | tozasertib 0.021 | [4] 0.019 | doramapimod 0.138 | ispinesib -0.059

CLSPN (UniProt Q9HAW4)
inactive: [1] -0.028 | crizotinib 0.039 | [2] -0.04 | [3] -0.046 | duvelisib -0.045 | gandotinib 0.047 | tozasertib 0.049 | [4] -0.104 | doramapimod 0.001 | ispinesib 0.107

From the supplement of paper PMC10849652
